GLS inh: glutaminase GLS (human) inhibition. O94925. GLS enzymatic activity, qHTS titration. Potency, µM (highest dose often 45.5 µM), hits mostly inhibitors. 0.21% of 410,000 active. AID 624170
Target sequence (O94925 whole entry, looked up): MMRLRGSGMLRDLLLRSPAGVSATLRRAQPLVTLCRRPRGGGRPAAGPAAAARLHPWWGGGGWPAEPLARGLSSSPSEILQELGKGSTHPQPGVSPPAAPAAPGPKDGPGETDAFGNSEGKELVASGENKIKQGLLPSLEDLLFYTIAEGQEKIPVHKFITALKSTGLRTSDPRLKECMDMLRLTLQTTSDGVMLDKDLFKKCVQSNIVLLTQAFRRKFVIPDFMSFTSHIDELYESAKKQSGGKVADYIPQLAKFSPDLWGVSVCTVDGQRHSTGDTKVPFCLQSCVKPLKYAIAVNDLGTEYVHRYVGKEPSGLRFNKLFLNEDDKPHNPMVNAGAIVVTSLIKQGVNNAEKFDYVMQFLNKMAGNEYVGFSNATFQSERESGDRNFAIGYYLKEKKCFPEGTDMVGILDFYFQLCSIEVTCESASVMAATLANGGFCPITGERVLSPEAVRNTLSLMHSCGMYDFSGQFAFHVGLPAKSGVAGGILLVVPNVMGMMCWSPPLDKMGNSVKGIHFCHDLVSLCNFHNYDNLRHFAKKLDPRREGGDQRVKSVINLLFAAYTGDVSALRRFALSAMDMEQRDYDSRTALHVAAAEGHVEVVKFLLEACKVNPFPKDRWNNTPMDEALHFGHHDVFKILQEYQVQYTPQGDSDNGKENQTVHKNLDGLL
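Read-out is an Amplex red fluorescence increase coupled through glutamate oxidase and HRP, measured before and after 30 min room-temperature incubation. hKGA is in 45 mM KH2PO4 (pH 8.2) with 0.02% Tween-20; glutamine added as 1mM solution.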
JMJD2A Tudor: inhibitors of human JMJD2A Tudor domain | AlphaScreen JMJD2A-Tudor / H3K4me3 peptide binding | Potency, µM (top dose mostly 114 µM), hits mostly inhibitors | 4.4% of 390,000 active; note: nearly all actives have a fitted effect of over 50% in size
BAZ2B block: BAZ2B (human) inhibition | Potency, µM (highest dose often 114 µM), most hits filed as inhibitors | AID 504333 | AlphaScreen BAZ2B-H3K14Ac peptide displacement | Q9UIF8 | 4.4% of 360,000 active; note: nearly all actives have a fitted effect of over 60% in size
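AlphaScreen luminescence quantifies BAZ2B engagement of H3K14Ac peptide; the protein and biotinylated peptide are both at 50 nM final, buffer PBS pH 7.4 with 0.01% Tween-20, all steps at room temperature.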
HP1b chromo inh: blocks HP1-beta chromodomain binding to methylated histone tails; P83916; AlphaScreen HP1-beta / biotin-H3K9me3 peptide binding; 0.56% of 390,000 active; Potency, µM (series often up to 114 µM), most hits filed as inhibitors; note: nearly all actives have a fitted effect of over 70% in size
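HP1-beta protein (50 nM final) preincubated 30 min at room temperature with biotinylated H3(1-18)K9me3 peptide (50 nM) in PBS pH 7.4, 0.01% Tween-20, then compound added for 30 min. AlphaScreen streptavidin donor/nickel chelate acceptor beads (10 ug/mL final), 30 min dark, luminescence read.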
G9a block: G9a (human) methyltransferase inhibition; Potency, µM (series often up to 102 µM), usual class: inhibitors; 8.8% of 350,000 active; G9a H3K9 monomethylation, AlphaScreen, 2 h; AID 504332; Q96KQ7; note: nearly all actives have a fitted effect of over 75% in size
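Compounds were preincubated with 20 nM G9a for 15 min, after which biotinylated H3K9 peptide (500 nM) and SAM (20 uM) started a 2 h room-temperature reaction. Monomethylated product was quantified by antibody-based AlphaScreen chemiluminescence.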
Of the large screens only hits and unclear results are named; the others gave an inactive call. This is a sample that favours compounds with a hit; in the whole collection about 10% have one here. Calls come from the whole dose curve; as a rule, active = well fitted curve in the direction sought with a large enough effect; inconclusive = small, poorly fitted or top-dose-only effect, or another doubt; inactive = no such curve, though single readings can be large; an effect the other way counts as inactive or inconclusive.

CC1(C)C2CCC(C2)C1(C)NC(=O)CNCC1CCCCC1 (stereo unspecified)	JMJD2A Tudor inconclusive, HP1b chromo inh inconclusive, G9a block 5.62µM (no result: BAZ2B block)
O=c1nc2ccccn2c2ccc(S(=O)(=O)N3CCCCC3)cc12	G9a block 45µM
Clc1cc(NCc2cccs2)ccc1N1CCOCC1	JMJD2A Tudor inconclusive, BAZ2B block 50µM, G9a block 11µM
CN(Cc1ccccc1)c1c([N+](=O)[O-])c(=O)n(C)c2ccccc12	JMJD2A Tudor inconclusive, BAZ2B block inconclusive, G9a block inconclusive
O=C(CCS(=O)(=O)c1ccc(Br)cc1)Nc1ccccn1	G9a block inconclusive
Nc1nc(-c2ccc3c(c2)OCCO3)cs1	G9a block inconclusive (no result: BAZ2B block)
CSc1ccccc1C(=O)N1CCN(c2ccc(F)cc2)CC1	none
Cc1cc2nc(-c3ccc(SCc4ccc(C(=O)O)cc4)nc3)[nH]c2cc1C	JMJD2A Tudor inconclusive, BAZ2B block 31.6µM, G9a block 31.6µM
Cc1n[nH]c(=O)c2c(NC(=O)CSc3nnnn3-c3ccccc3)oc(C)c12	JMJD2A Tudor inconclusive, G9a block 44.7µM
CCCN[C@@H](C)C(=O)Nc1c(C)csc1C(=O)OC	none (no result: JMJD2A Tudor, BAZ2B block, HP1b chromo inh)
COc1ccc(OC)c(NC2=C(c3ccccc3)C(=O)c3ccccc32)c1	JMJD2A Tudor 13µM, BAZ2B block 5.6µM, HP1b chromo inh 13µM, G9a block 11µM
COc1cccc(NC(=O)Cn2c(CCC(=O)O)ccc2-c2ccccc2)c1	none
C=CCOc1ccc(/C(O)=C2/C(=O)C(=O)N(CCCn3ccnc3)C2c2cccs2)cc1 (stereo unspecified)	none
CNC(=S)N(C1=NCC(c2ccc([N+](=O)[O-])cc2)S1)c1ccccc1 (stereo unspecified)	JMJD2A Tudor inconclusive, BAZ2B block inconclusive, HP1b chromo inh inconclusive, G9a block 35µM
CN(CC(=O)Nc1cccc(F)c1)C(=O)c1ccc(-c2ccc(Cl)cc2)o1	JMJD2A Tudor inconclusive, BAZ2B block inconclusive, G9a block 35µM
O=C(CNC(=O)[C@@H]1Cc2ccccc2CN1)NC1CCCC1	none
COc1ccc(-n2nc(C(=O)NCc3ccco3)c3ccccc3c2=O)cc1	none
COc1ccccc1N1CCN(C(=O)C2CC=CCC2C(=O)O)CC1 (stereo unspecified)	G9a block inconclusive
CCn1nccc1C(=O)Nc1ccccc1OC	none
Cc1ccc(SCc2cc(=O)[nH]c(/N=C(\N)Nc3ccccc3Sc3ccccc3)n2)cc1	none
COC(=O)c1ccc(/C=N/NC(=O)CNc2cccc(C)c2)cc1	none
O=C(NCCc1ccc(Cl)cc1)c1ccc(Nc2nc3ccccc3n3nnnc23)cc1	none
CC(C)C[C@@H](CNCC(=O)[C@H](CC(=O)O)NC(=O)c1[nH]cnc1C(=O)N[C@H](CN)CC(C)C)NC(=O)c1nc[nH]c1C(=O)N[C@@H](C)C(=O)O	JMJD2A Tudor inconclusive (no result: BAZ2B block, G9a block)
O=C(CSc1ccc2nnc(-c3ccc(Cl)cc3)n2n1)N1CCc2ccccc21	G9a block 7.9µM
Cc1ccc(S(=O)(=O)Nc2cc(C(C(=O)OC(C)C)C(=O)C(F)(F)F)c(O)c3ccccc23)c(C)c1 (stereo unspecified)	GLS inh inconclusive, BAZ2B block inconclusive, G9a block 40µM
N#C/C(=C/c1ccc(O)c(O)c1)C(=O)OC/C=C/c1ccccc1	G9a block 1.6µM (no result: GLS inh, JMJD2A Tudor, BAZ2B block, HP1b chromo inh)
CC(C)NC(=O)NC(=O)CSc1ccc(S(=O)(=O)N2CCOCC2)cn1	G9a block 45µM
Cc1ccc(/C(O)=C2/C(=O)C(=O)N(CC(=O)O)C2c2ccc([N+](=O)[O-])cc2)cc1 (stereo unspecified)	GLS inh inconclusive, JMJD2A Tudor 50.1µM, BAZ2B block inconclusive, G9a block inconclusive
Cc1cc(C(=O)CCC(=O)N2CCN(c3ccccc3O)CC2)c(C)s1	none
COc1ccc(N2CCN(C(=O)CN(c3ccc(OC)cc3)S(=O)(=O)c3ccccc3)CC2)cc1	JMJD2A Tudor inconclusive, BAZ2B block inconclusive, G9a block 40µM
S=C(Nc1ccc(Cl)c(Cl)c1)N1CCCC1	none
Cc1scc(CN2CCN(c3ccc(F)cc3)CC2)c1C	JMJD2A Tudor inconclusive, G9a block inconclusive
O=C(c1ccco1)N1CCN(Cc2ccccc2Br)CC1	JMJD2A Tudor 8.91µM, BAZ2B block 31.6µM, HP1b chromo inh inconclusive, G9a block 20µM
CC1=C(C(=O)OC(C)C)C(c2ccc(Cl)cc2)n2c(sc(=Cc3ccc(OCC(=O)O)cc3)c2=O)=N1 (stereo unspecified)	GLS inh 7.08µM (no result: JMJD2A Tudor, BAZ2B block, HP1b chromo inh, G9a block)
CC1CCCN(CCOCCOc2ccc(Cl)cc2Br)C1 (stereo unspecified)	JMJD2A Tudor 2µM, BAZ2B block inconclusive, HP1b chromo inh inconclusive, G9a block inconclusive
COCCNC(=O)C1=C(N)C(C(=O)Nc2ccc(C)c(S(=O)(=O)N3CCCCC3)c2)SC1=Nc1ccc(C)cc1C (stereo unspecified)	G9a block 50µM
CCc1ccccc1NC1Nc2cc(C)nn2S1 (stereo unspecified)	JMJD2A Tudor inconclusive, G9a block 1.6µM
COc1cc(OC)c(NC(=O)CC2SC(N)=NC2=O)cc1Cl (stereo unspecified)	none (no result: JMJD2A Tudor, BAZ2B block, HP1b chromo inh, G9a block)
Cc1ccc2c(c1)c1c(n2CC(O)CN2CCOCC2)CCCC1 (stereo unspecified)	G9a block inconclusive (no result: GLS inh, JMJD2A Tudor, HP1b chromo inh)
COc1cc2c(cc1OC)C(c1cccs1)N(C(=O)c1cccc(S(=O)(=O)N(C)C)c1)CC2 (stereo unspecified)	JMJD2A Tudor inconclusive, G9a block 50µM
COC(=O)C(C(=O)OC)C(c1ccccc1)C(C(=O)c1ccccc1)[N+](=O)[O-] (stereo unspecified)	G9a block 50µM
Cc1n[nH]c(=S)n(NC(=O)CC(=O)Nn2c(=S)[nH]nc(C)c2=O)c1=O	GLS inh inconclusive, JMJD2A Tudor 79µM, BAZ2B block 40µM
O=C(CSc1ccc(-c2ccc3c(c2)OCO3)nn1)Nc1nccs1	none
COc1cccc(Nc2nc(C(N)c3ccccc3Cl)cs2)n1 (stereo unspecified)	none (no result: JMJD2A Tudor, BAZ2B block, HP1b chromo inh, G9a block)
C#CCOCCOCCOCCNc1nc(N2CCN(C(=O)[C@H](Cc3cc4ccccc4[nH]3)n3cc([C@@H](N)C(C)CC)nn3)CC2)nc(N2CCN(C(=O)[C@H](Cc3cc4ccccc4[nH]3)n3cc([C@@H](N)Cc4ccc(O)cc4)nn3)CC2)n1 (stereo partly specified)	BAZ2B block 11µM (no result: GLS inh, JMJD2A Tudor, HP1b chromo inh)
O=C1NN(c2ccc(F)cc2)C(=O)/C1=C/c1cccs1	G9a block 44.7µM
O=C(CCS(=O)(=O)c1ccc(Br)cc1)NCCc1ccccc1	JMJD2A Tudor 40µM, BAZ2B block inconclusive, HP1b chromo inh inconclusive, G9a block 50µM
Cc1ccc2nc(-c3c[nH]c4ccccc34)c(Nc3ccccc3C)n2c1	none
OCCN(Cc1ccccc1)C(=S)Nc1ccc(F)cc1	none
COc1ccccc1NS(=O)(=O)c1cc(NC(=O)c2ccccc2C)ccc1N1CCOCC1	none (no result: BAZ2B block, G9a block)
CCC1(C)CN=C(c2ccccc2)NC1 (stereo unspecified)	JMJD2A Tudor 35µM (no result: BAZ2B block, G9a block)
CCOC(=O)C(C)NC(=O)CCc1nnc2ccc(N3CCC(C)CC3)nn12 (stereo unspecified)	none
C=CCc1cccc(OC)c1OCCOCCn1ccnc1	JMJD2A Tudor 5µM, BAZ2B block 35µM, HP1b chromo inh inconclusive, G9a block inconclusive
O=C1/C(=C/c2cccs2)SC(=S)N1CC(=O)N1CCCCC1CCO (stereo unspecified)	BAZ2B block inconclusive, G9a block 71µM
C=CCN1C(=O)C(CC(=O)NCC)SC1=Nc1ccccc1CC (stereo unspecified)	none (no result: G9a block)
COc1ccc(N=C2C(=Nc3ccc(OC)cc3)N(c3ccccc3)C(=S)N2C(=O)c2ccc(Cl)cc2)cc1	JMJD2A Tudor inconclusive, BAZ2B block inconclusive, HP1b chromo inh inconclusive, G9a block 7.08µM (no result: GLS inh)
COc1cc(OC)cc(C(=O)NCC(=O)OCC(=O)N2c3ccccc3NC(=O)C2(C)C)c1	BAZ2B block inconclusive
CC(NC(=O)c1nn(C)c2c1CS(=O)(=O)c1ccccc1-2)c1ccccc1 (stereo unspecified)	none

Screening data (PubChem)
